Experiment [1] in a line: qHTS profiling of the MIPE4 collection as inhibitors of Plasmodium falciparum (3D7) proliferation (AID 743344).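 Also: scaled between DMSO vehicle wells and 0.29 µM artemisinin as full inhibition.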 The note with it: P. falciparum 3D7 in erythrocytes, SYBR Green DNA fluorescence, 72 h; at 28.5 µM unless noted. Summed up: (§1)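 Erythrocytes infected with P. falciparum (0.3% parasitemia, 2.5% hematocrit) incubated with compounds 72 h at 37 C, 5% CO2. Lysis with saponin/Triton buffer containing SYBR Green I, overnight at room temperature in the dark; DNA fluorescence (485/535 nm) normalised to 0.29 uM artemisinin and DMSO.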

Experiment [2] is described as follows: qHTS profiling of the MIPE4 collection as inhibitors of Plasmodium falciparum (DD2) proliferation (AID 743345). To be noted: P. falciparum Dd2 in erythrocytes, SYBR Green DNA, 72 h; at 28.5 µM unless noted. In short, it runs like this: as §1
A general note: qHTS replaces the single test concentration by a dilution series.

The nature of experiment [3]: qHTS profiling of the MIPE4 collection as inhibitors of Plasmodium falciparum (DD2) proliferation (Rep 2) (AID 743346). The note with it: P. falciparum Dd2 in erythrocytes, SYBR Green DNA, 72 h; at 28.5 µM unless noted. In short, it runs like this: as §1
Experiment [4] in a line: qHTS profiling of the MIPE4 collection as inhibitors of Plasmodium falciparum (HB3) proliferation (AID 743347).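 Also: plate controls were DMSO vehicle wells for no effect and artemisinin wells for full effect.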 To be noted: P. falciparum HB3 in erythrocytes, SYBR Green DNA, 72 h; at 28.5 µM unless noted. Summed up:
as §1

Experiment [5] is described as follows: High-throughput drug toxicity screening in the BPDCN cell line Gen2.2 (AID 1224824).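 Also: cells exposed to compounds for 48 h before reading.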 To be noted: Gen2.2 BPDCN cells; at 45.8 µM (top of the series) unless noted. In short, it runs like this: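 Gen2.2 cells, 500 per well in phenol red-free RPMI with 10% FBS, exposed to compounds 48 h at 37 C, 5% CO2; viability by CellTiter-Glo luminescence. Percent activity scaled to DMSO (100%) and 9.2 uM bortezomib final (0%).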

A short description of experiment [6]: High-throughput drug toxicity screening in the BPDCN cell line Cal-1 (AID 1224825). To be noted: Cal-1 BPDCN cell viability, qHTS; at 45.8 µM (top of the series) unless noted. Summed up:
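Exponentially growing Cal-1 cells, 500 per well in phenol red-free RPMI with 10% FBS, were exposed to compounds for 48 h at 37 °C, 5% CO2. Viability was read by CellTiter-Glo luminescence and normalised to DMSO (100%) and 9.2 uM bortezomib (0%).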

Experiment [7] is described as follows: qHTS assay for measurement of the activity of small molecule inhibitors on Zika virus induced Caspase-3 activity in human iPSC derived neural progenitor cells (hNPCs) (AID 1224857; active = well fitted curve in the direction sought with a large enough effect; an effect the other way counts as inactive or inconclusive; also: % of control where 0% means no effect; nearly all actives have a fitted effect of over 65% in size). Summed up: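 Cells were plated at 350 per well and grown 16 to 20 hours. Compound pretreatment lasted one hour, after which ZIKV (2 FFU/cell) was added for 6 hours. Percent inhibition was normalized between uninfected and infected controls.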

Experiment [8] is described as follows: qHTS Screen of the MIPE 4.0 Collection Against Ewings Sarcoma (RDES) (AID 1259252; active = well fitted curve in the direction sought with a large enough effect; an effect the other way counts as inactive or inconclusive; also: nearly all actives have a fitted effect of over 35% in size; also: potency is read from the fitted curve at half-maximal effect). Summed up:
(§2)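 Here, cells in 5% FBS RPMI were exposed for two days (48 h) to compound dilutions added four hours after plating. ATP-based CellTiter-Glo luminescence measured viability, normalized to vehicle and no-cell blanks.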

The nature of experiment [9]: qHTS Screen of the MIPE 4.0 Collection Against Ewings Sarcoma (TC71) (AID 1259253; active = well fitted curve in the direction sought with a large enough effect; an effect the other way counts as inactive or inconclusive; also: nearly all actives have a fitted effect of over 40% in size; also: potency is read from the fitted curve at half-maximal effect). Summed up:
as §2

Experiment [10] in a line: qHTS assay to identify small molecule inhibitors of chordoma cells - UCH-1 (AID 1259355; active = well fitted curve in the direction sought with a large enough effect; an effect the other way counts as inactive or inconclusive; also: % is scaled to controls: 0 for no effect and ±100 for the full control effect; nearly all actives have a fitted effect of over 55% in size). Summed up:
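Luminescent ATP read-out (CellTiter-Glo, 30min at room temperature) measured viability of UCH-1 cells exposed for 48hr to test drugs at 15 concentrations, co-dosed with a five-agent combination of auranofin, camptothecin, doxorubicin, rubitecan and topotecan.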

Experiment [11] can be described thus: qHTS assay for measurement of the activity of small molecule inhibitors on Zika virus induced Caspase-3 activity in human astrocytoma cells (AID 1224859; active = well fitted curve in the direction sought with a large enough effect; an effect the other way counts as inactive or inconclusive;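 also: plate controls were ZIKV-infected untreated cells for no effect and uninfected cells for full effect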). Summed up:
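Percent inhibition of virus-induced caspase-3/7 signal is calculated against uninfected and ZIKV-infected control cells. Cells are SNB-19, infected at 2 FFU/cell for 6 h after 1 h compound exposure.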

Experiment [12] is described as follows: qHTS Screen of the MIPE 4.0 Collection Against Ewings Sarcoma (EW8) (AID 1259255; active = well fitted curve in the direction sought with a large enough effect; an effect the other way counts as inactive or inconclusive; also: potency is read from the fitted curve at half-maximal effect; nearly all actives have a fitted effect of over 35% in size). Summed up: as §2
Experiment [13] can be described thus: Identifying Small Molecule Inhibitors of Pancreatic Cancer Stem Cells (SN12C, Spheroid) (AID 1259360; active = well fitted curve in the direction sought with a large enough effect; an effect the other way counts as inactive or inconclusive;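 also: 100% = DMSO-treated cells and 0% = wells without cells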). The note with it: Potency: SN12C spheroid viability. In short, it runs like this:
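Cytotoxicity read by CellTiter-Glo luminescence after 48 h compound exposure at 37C; percent activity scaled between DMSO-treated cells and cell-free wells. Spheroid formats used cells pre-formed 14 days in stem cell media on hydrogel.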

Experiment [14] is described as follows: Identifying Small Molecule Inhibitors of Pancreatic Cancer Stem Cells (A278, Adherent) (AID 1259361; active = well fitted curve in the direction sought with a large enough effect; an effect the other way counts as inactive or inconclusive; also: nearly all actives have a fitted effect of over 35% in size;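 as to viability (% of control): 100% = DMSO-treated cells and 0% = cell-free media-only wells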). Summed up: (§3)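 Luminescent ATP readout (CellTiter-Glo) quantifies surviving cells after a 48 h drug incubation. Normalization uses DMSO wells as no inhibition and media-only wells as full inhibition; bortezomib served as positive control.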
A short description of experiment [15]: qHTS profiling for inhibitors of Plasmodium falciparum (HB3) proliferation (AID 743324; active = well fitted curve in the direction sought with a large enough effect; an effect the other way counts as inactive or inconclusive;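 also: 100% = DMSO vehicle wells and 0% = artemisinin-treated control wells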). The note with it: Plasmodium falciparum HB3 blood-stage proliferation; at 28.7 µM (top of the series) unless noted. Summed up:
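P. falciparum HB3 grown in erythrocytes (0.3% parasitemia, 2.5% hematocrit final) with compound for 72 h at 37 C, 5% CO2. Parasite DNA detected by SYBR Green after saponin/triton lysis overnight; normalized to 0.29 uM artemisinin and DMSO.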

Experiment [16] in a line: Identifying Small Molecule Inhibitors of Pancreatic Cancer Stem Cells (SN12C, Adherent) (AID 1259358; active = well fitted curve in the direction sought with a large enough effect; an effect the other way counts as inactive or inconclusive;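 also: cell survival measured after 48 h of compound exposure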). In short, it runs like this:
as §3

Experiment [17] is described as follows: Identifying Small Molecule Inhibitors of Pancreatic Cancer Stem Cells (Panc1, Adherent) (AID 1259362; active = well fitted curve in the direction sought with a large enough effect; an effect the other way counts as inactive or inconclusive;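 also: compound exposure lasted 48 h before the viability read; plate controls were DMSO-treated cells for no effect and cell-free media wells for full effect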). The note with it: Potency: viability. In short, it runs like this:
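Pre-formed 14-day tumor spheroids or adherent cells dosed and incubated 48 h, 37C, 5% CO2. Viability assessed by CellTiter-Glo.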

Experiment [18] is described as follows: qHTS Screen of the MIPE 4.0 Collection Against Ewings Sarcoma (TC32) (AID 1259256; active = well fitted curve in the direction sought with a large enough effect; an effect the other way counts as inactive or inconclusive; also: potency is read from the fitted curve at half-maximal effect; nearly all actives have a fitted effect of over 45% in size). In short, it runs like this: as §2

Inconclusive results are not listed. Calls of active or inactive are those of the source. Unless noted, no rule for the calls is given here.

As to `CN1CCN2c3ncccc3Cc3ccccc3C2C1` (centres undefined), in experiment [1], the parasite growth, % of DMSO control is 85.3%. Moreover, the parasite growth remaining, % of DMSO control (lower = more inhibition) in [2] stood at 93.6%. In addition, the parasite growth, % of control (lower = inhibition) in experiment [3] is 50.4%. Also, the growth, % of control in experiment [4] worked out at 75.6%. The cell viability, % of control (lower = more cytotoxic) in [5] was 260%. The viability (% of control) in experiment [6] was found to be 112%. The Potency result in experiment [7], in experiment [8] and in [9] was “inactive” in each case. The call in [10] was inactive.

In the case of `CC(C)n1c(C=C[C@H](O)C[C@H](O)CC(=O)O)c(-c2ccc(F)cc2)c2ccccc21`, the cell viability, % of control (lower = more cytotoxic) in [5] came to 9.81%. In experiment [6], the viability (% of control) was 66.9%. For the same compound, the Potency result in [7], in experiment [11] and in [13] was “inactive” throughout. Also, the Potency in experiment [12] was 9.35 µM (active). The IC50 (viability decrease) in [14] was 1.05 µM (active).

With `COc1cc2c(cc1OC)CC(=O)N(CCCN(C)C[C@H]1Cc3cc(OC)c(OC)cc31)CC2`, the remaining proliferation (% of control), lower = more inhibition in experiment [15] was determined as 77.1%. For the same compound, in experiment [1], the parasite growth, % of DMSO control was determined as 92%. The parasite growth remaining, % of DMSO control (lower = more inhibition) in experiment [2] was found to be 98.4%. Further, in experiment [3], the parasite growth, % of control (lower = inhibition) was determined as 55.5%. In experiment [4], this compound gave a growth, % of control of 79.8%. Also, the cell viability, % of control (lower = more cytotoxic) in experiment [5] is 163%. Besides, the viability (% of control) in experiment [6] came out at 106%. Also, the Potency result in [7], in [16], in experiment [13] and in [17] was “inactive” throughout. Also, the Potency in experiment [8] and in experiment [9] was 16.6 µM (active) each time. Moreover, the compound was classed as inactive in experiment [10]. In addition, the IC50 (viability decrease) entry in [14] was “inactive”.

Take `CC(=O)N1CCN(c2ccc(OCc3nn(C)c(C)c3-c3cccc4c(CCCOc5cc(C)c(Cl)c(C)c5)c(C(=O)O)n(Cc5cccnc5)c34)cc2)CC1`: in experiment [1], the parasite growth, % of DMSO control worked out at 5.72%. Besides, the parasite growth remaining, % of DMSO control (lower = more inhibition) in experiment [2] was 15.1%. Moreover, the parasite growth, % of control (lower = inhibition) in experiment [3] is 13.7%. In addition, in experiment [4], the growth, % of control stood at 6.27%. Besides, the cell viability, % of control (lower = more cytotoxic) in [5] turned out to be 7.74%. For the same compound, the viability (% of control) in [6] came out at 2.47%. In experiment [7], the Potency result was “inactive”. For the same compound, the Potency in experiment [8], in [9] and in experiment [18] was 20.9 µM (active) in each case.

For the compound `Nc1ncnc2c1c(-c1cccc(OCc3ccccc3)c1)cn2C1CC(CN2CCC2)C1` (centres undefined), the parasite growth, % of DMSO control in experiment [1] worked out at 31.5%. Besides, the parasite growth remaining, % of DMSO control (lower = more inhibition) in [2] is 30.5%. For the same compound, the parasite growth, % of control (lower = inhibition) in experiment [3] turned out to be 21.6%. The growth, % of control in experiment [4] was found to be 12.8%. Further, the cell viability, % of control (lower = more cytotoxic) in experiment [5] worked out at 26.4%. For the same compound, the viability (% of control) in [6] came to 44.4%. The Potency entry in [7] was “inactive”. Further, the Potency in experiment [8] is 20.9 µM (active); in [18], 4.69 µM (active).

In the case of `CC(C)(CO)[C@@H](O)C(=O)NCCC(=O)O`, in [1], the parasite growth, % of DMSO control was 92.1%. The parasite growth remaining, % of DMSO control (lower = more inhibition) in experiment [2] came to 101%. In experiment [3], the parasite growth, % of control (lower = inhibition) worked out at 114%. This compound yielded a growth, % of control in experiment [4] of 102%. Also, the cell viability, % of control (lower = more cytotoxic) in experiment [5] stood at 85%. In addition, in experiment [6], the viability (% of control) was 107%. In [7], the Potency entry is “inactive”. In [8], the Potency was 20.9 µM (active).

The record behind these values is PubChem BioAssay (NCATS).
